Results filed as inconclusive are left out. Activity calls are given as the source filed them. Unless noted, calls follow the shape of the dose curve; as a rule, active = well fitted curve in the direction sought with a large enough effect; inconclusive = small, poorly fitted or top-dose-only effect, or another doubt; inactive = no such curve, though single readings can be large; an effect the other way counts as inactive or inconclusive.
Key:
[1] = target: Lysosomal acid glucosylceramidase (Homo sapiens) (UniProt P04062); assay: Glucocerebrosidase-p2 (AID 348; in the data active = potency below about 10 µM; also: potency is read from the fitted curve at half-maximal effect); conditions: purified GBA, blue fluorogenic substrate, 40 min
Summary of the method: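 Compounds titrated from 0.6 nM upwards against 0.2 nM enzyme in pH 5.9 citric acid/KH2PO4, taurocholate, tween-20; blue fluorogenic substrate 80 uM, 40 min room temperature, stopped and read Ex 365/Em 440 for AC50.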

[2] = AP1 Signaling Pathway (AID 357; active = well fitted curve in either direction with a large enough effect, not every such curve was filed as active;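 also: ME-180 reporter cells stimulated with EGF at its EC50 level; % is scaled to controls: 0 for no effect and ±100 for the full control effect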); conditions: ME-180 AP-1-bla reporter, EGF-induced, beta-lactamase ratio, 5 h; at 7.69 µM (top of the series) unless noted
Summary of the method: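 Read-out was the 460nm/530nm emission ratio (excitation 405nm) after CCF4 loading for 2.5 hours at room temperature. Cells carried an AP-1-driven beta-lactamase reporter, were stimulated with EC50 EGF plus compound for 5 hours, and AC50 values came from titrations.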

[3] = target: Cytochrome P450 1A2 (Homo sapiens) (UniProt P05177); assay: p450-cyp1a2 (AID 410; calls by dose curve; also: potency is read from the fitted curve at half-maximal effect)
Summary of the method: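 Inhibition was calculated relative to 57 uM furafylline (full inhibition). The reaction used human CYP1A2 at 20nM with Luciferin-ME at its Km, 100uM, driven by an NADPH-regenerating system for 60 min at room temperature.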

[4] = NFAT Signaling Pathway (AID 444; active = well fitted curve in either direction with a large enough effect, not every such curve was filed as active;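 also: carbachol stimulus at about its EC50 of 1 µM final; % is scaled to controls: 0 for no effect and ±100 for the full control effect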); conditions: Jurkat NFAT-bla M1, carbachol, beta-lactamase ratio, 5 h; at 7.69 µM (top of the series) unless noted
Summary of the method: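 Jurkat cells with NFAT-driven β-lactamase reporter and co-expressed M1 receptor, stimulated with carbachol (final 1 uM, ~EC50), compound titration, 5 h at 37 °C. CCF4 loaded 1 h at RT; 460/530 nm ratio gave %activity and AC50.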

[5] = Stat Signaling Pathway (AID 446; active = well fitted curve in either direction with a large enough effect, not every such curve was filed as active;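 also: ME-180 cervical cancer cells given 40 pM IL-6 alongside compound; SIE-controlled beta-lactamase reporter measured as 460/530 nm FRET emission ratio; % is scaled to controls: 0 for no effect and ±100 for the full control effect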); conditions: ME-180 (cervical carcinoma) SIE beta-lactamase reporter, IL-6 stimulated, 5 h; at 7.69 µM (top of the series) unless noted
Summary of the method: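 IL-6/STAT signaling read in ME-180 cells via an SIE beta-lactamase reporter. Stimulus was 40 pM IL-6 (its AC50) for 5 hrs, so both activation and inhibition register.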

[6] = target: Glucocorticoid receptor (Homo sapiens) (UniProt P04150); assay: GR-GFP Redistribution (AID 450;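 active = compounds whose dose series gives a full or clear partial fitted curve of increased nuclear translocation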; also: potency is read from the fitted curve at half-maximal effect); conditions: U2OS GR-GFP nuclear translocation, laser cytometry, 2 h
[7] = target: Glucocorticoid receptor (Homo sapiens) (UniProt P04150); assay: GR-EFC Redistribution (AID 451; calls by dose curve; also: potency is read from the fitted curve at half-maximal effect); conditions: CHO-K1 GR-EFC translocation, beta-gal luminescence, 2 h
Summary of the method: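 CHO-K1 cells expressing nuclear EA and GR-ED fragments of b-gal; compounds titrated up to 46 uM final, 2 h at 37 C. GR nuclear translocation read as complemented b-gal luminescence after 1 h RT detection.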

[8] = target: Mitogen-activated protein kinase 10 (Mus musculus) (UniProt Q61831); assay: JNK3 AlphaScreen Assay (AID 530; active = well fitted curve in either direction with a large enough effect, not every such curve was filed as active;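 also: kinase came from lysate of stimulated human HepG2 cells; signal reports phosphorylation of biotinylated GST-cJun 1-79 at Ser73 with 10 µM ATP; % is scaled to controls: 0 for no effect and ±100 for the full control effect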)
Summary of the method: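 qHTS format: compounds tested as titrations against IL-1beta/TNF-alpha-activated HepG2 lysate JNK3 with biotin-GST-cJun substrate and 10 uM ATP at room temperature. Loss of anti-phospho-cJun AlphaScreen signal indicates inhibition.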

[9] = target: Cytochrome P450 3A4 (Homo sapiens) (UniProt P08684); assay: qHTS Assay for Inhibitors and Substrates of Cytochrome P450 3A4 (AID 884); also: potency is read from the fitted curve at half-maximal effect; nearly all actives have a fitted effect of over 50% in size
Summary of the method: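 20 nM human CYP3A4 with 25 uM Luciferin-PPXE (at KM) in 200 mM KPO4, preincubated 10 min with compound; NADPH regeneration started a 60 min RT reaction. Luciferin detected by luminescence, normalized to 57 uM ketoconazole as full inhibition.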

[10] = target: Cytochrome P450 3A4 (Homo sapiens) (UniProt P08684); assay: qHTS Assay for Activators of Cytochrome P450 3A4 (AID 885); also: nearly all actives have a fitted effect of over 65% in size
Summary of the method: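 Quantitative HTS format: compounds preincubated with 20nM human CYP3A4 and Luciferin-PPXE substrate at KM, reaction started by NADPH regeneration, stopped after 60 min, luciferase luminescence read 20 min later.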

[11] = target: Dual specificity protein kinase CLK4 (Homo sapiens) (UniProt Q9HAZ1); assay: qHTS Assay for Inhibitors of CDC-like Kinase 4 (Kinase-Glo Assay) (AID 1770); also: potency is read from the fitted curve at half-maximal effect; nearly all actives have a fitted effect of over 65% in size
Summary of the method: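 Luminescent ATP-depletion read-out (Kinase-Glo) after 4.5 h room-temperature reaction of Clk4 (25 nM final) with RS peptide (100 uM) and ATP (1 uM), pH 7.5 Tris buffer with MgCl2 and DTT.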

[12] = target: Dual specificity protein kinase CLK4 (Homo sapiens) (UniProt Q9HAZ1); assay: qHTS Assay for Inhibitors of CDC-like Kinase 4 (ADP-Glo Assay) (AID 1771); also: potency is read from the fitted curve at half-maximal effect; nearly all actives have a fitted effect of over 70% in size
Summary of the method: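 Kinase reaction: Clk4 at 25 nM, RS repeat peptide substrate at 100 uM, ATP at 1 uM, 1 hr, room temperature. Product ADP detected as luciferase signal via ADP-Glo.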

[13] = target: Dual specificity protein kinase CLK4 (Homo sapiens) (UniProt Q9HAZ1); assay: qHTS Assay for Inhibitors of CDC-like Kinase 4 (ADP-FP Assay) (AID 1795); also: potency is read from the fitted curve at half-maximal effect; nearly all actives have a fitted effect of over 60% in size
Summary of the method: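 Kinase activity was measured as ADP production using Transcreener orange tracer (4 nM) and ADP antibody (1 ug/mL) fluorescence polarization, with ADP calculated from a calibration curve. The 1 h reaction contained 6.25 nM Clk4, 1 uM ATP and 100 uM RS peptide at pH 7.5 with Mg2+.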

[14] = target: Ubiquitin carboxyl-terminal hydrolase 1 (Homo sapiens) (UniProt O94782); assay: Inhibitors of USP1/UAF1: Pilot qHTS (AID 504865);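 also: rhodamine fluorescence freed from ubiquitin-rhodamine substrate followed over time; top concentration of the series differs between compounds; % is scaled to controls: 0 for no effect and ±100 for the full control effect; nearly all actives have a fitted effect of over 35% in size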
Summary of the method: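 Deubiquitinase activity followed as kinetic rhodamine fluorescence release from 150 nM Ub-Rho. 1 nM USP1/UAF1 with compound, after 15 min room-temperature preincubation, in HEPES pH 7.8 buffer containing TCEP, EDTA, BSA and Tween-20.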

[15] = target: Calcium and integrin-binding protein 1 (Homo sapiens) (UniProt Q99828); assay: Primary qHTS for Identification of Calcium Integrin Binding Protein 1 (CIB1) Competitor (AID 1508620)
Summary of the method: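 Fluorescence polarization competition: GST-tagged CIB1 (1 uM final) preincubated with compound 15 min at room temperature, then FITC-labelled alphaIIb peptide (100 nM final) added. After 15 min at room temperature, polarization read at Ex 480/Em 540.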

[16] = Primary qHTS for small molecule stabilizers of the endoplasmic reticulum resident proteome: Secreted ER Calcium Modulated Protein (SERCaMP) assay (AID 1508630); also: % is scaled to controls: 0 for no effect and ±100 for the full control effect
Summary of the method: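 GLuc-SERCaMP-expressing SH-SY5Y cells, pretreated 16 h with compound, are challenged with thapsigargin to empty ER calcium stores; after 4 h, coelenterazine is added directly to the medium and luminescence is imaged.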

[17] = target: 3',5'-cyclic-AMP phosphodiesterase 4B (Homo sapiens) (UniProt Q07343); assay: qHTS Assay for Inhibitors of PDE-IV (AID 607; active = well fitted activation curve with a large enough effect in the main read-out, with a control signal flat, not every such curve was filed as active; also: % of control where 0% means no effect)
Summary of the method: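 Live HEK293 cells with a modified cyclic nucleotide-gated (CNG) channel report intracellular cAMP via membrane-potential dye fluorescence (ex 535/em 590 nm). Endogenous PDE-IV was targeted. Compounds were tested at up to 22.9 uM final; RO 20-1724 100 uM served as control.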

[18] = target: Cytochrome P450 2C19 (Homo sapiens) (UniProt P33261); assay: qHTS Assay for Inhibitors and Substrates of Cytochrome P450 2C19 (AID 899); also: potency is read from the fitted curve at half-maximal effect; nearly all actives have a fitted effect of over 60% in size
Summary of the method: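 Signal comes from luciferase acting on luciferin released by CYP2C19-mediated hydroxylation of Luciferin-H EGE, 10uM (KM). Assay mix: 5nM enzyme, 50mM KPO4; 60 min at 37C with NADPH regeneration. Data normalized against 57uM ketoconazole.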

[19] = qHTS Assay for Lipid Storage Modulators (AID 1519; calls by dose curve); conditions: Drosophila S3 cells, BODIPY lipid droplet/cell ratio, laser cytometry, cells loaded with oleic acid
Summary of the method: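 Cells seeded at 5,000 per well were treated with compounds over a concentration series and loaded with oleic acid (400 uM, as added). Lipid droplet fluorescence (488 nm excitation, 500-530 nm channel) was read by laser-scanning cytometry and normalized to 20 uM Triacsin C.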

[20] = target: Rap guanine nucleotide exchange factor 3 (Homo sapiens) (UniProt O95398); assay: Confirmatory qHTS for antagonist of cAMP-regulated guanine nucleotide exchange factor 3 (EPAC1) (AID 1645880);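 also: plate controls were DMSO only for no effect and full effect of the ATA control for full effect; nearly all actives have a fitted effect of over 55% in size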
Summary of the method: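 Nucleotide exchange uses 100 nM EPAC1, 250 nM RAP1B-BODIPY-GDP and 50 uM GDP, with compounds in a concentration-titration series. After 5 min at room temperature, fluorescence (480 nm ex/540 nm em) is read every 5 min for 30 min. Data are normalized to control ATA and DMSO.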

[21] = target: Rap guanine nucleotide exchange factor 3 (Homo sapiens) (UniProt O95398); assay: Confirmatory qHTS for agonist of cAMP-regulated guanine nucleotide exchange factor 3 (EPAC1) (AID 1645881);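 also: EPAC1 catalysed release of BODIPY-GDP from Rap1B seen as fluorescence loss; 100% = effect of cAMP agonist control; nearly all actives have a fitted effect of over 75% in size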
[22] = target: Rap guanine nucleotide exchange factor 4 (Homo sapiens) (UniProt Q8WZA2); assay: Confirmatory qHTS for agonist of cAMP-regulated guanine nucleotide exchange factor 4 (EPAC2) (AID 1645884);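 also: nucleotide exchange releases bodipy-GDP from Rap1 and this lowers its fluorescence; % is scaled to controls: 0 for no effect and ±100 for the full control effect; nearly all actives have a fitted effect of over 65% in size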
[23] = target: Rap guanine nucleotide exchange factor 4 (Homo sapiens) (UniProt Q8WZA2); assay: Confirmatory qHTS for antagonist of cAMP-regulated guanine nucleotide exchange factor 4 (EPAC2) (AID 1645885); also: % is scaled to controls: 0 for no effect and ±100 for the full control effect; nearly all actives have a fitted effect of over 25% in size

Cytochrome P450 3A4 (Homo sapiens), sequence (P08684 whole entry, looked up): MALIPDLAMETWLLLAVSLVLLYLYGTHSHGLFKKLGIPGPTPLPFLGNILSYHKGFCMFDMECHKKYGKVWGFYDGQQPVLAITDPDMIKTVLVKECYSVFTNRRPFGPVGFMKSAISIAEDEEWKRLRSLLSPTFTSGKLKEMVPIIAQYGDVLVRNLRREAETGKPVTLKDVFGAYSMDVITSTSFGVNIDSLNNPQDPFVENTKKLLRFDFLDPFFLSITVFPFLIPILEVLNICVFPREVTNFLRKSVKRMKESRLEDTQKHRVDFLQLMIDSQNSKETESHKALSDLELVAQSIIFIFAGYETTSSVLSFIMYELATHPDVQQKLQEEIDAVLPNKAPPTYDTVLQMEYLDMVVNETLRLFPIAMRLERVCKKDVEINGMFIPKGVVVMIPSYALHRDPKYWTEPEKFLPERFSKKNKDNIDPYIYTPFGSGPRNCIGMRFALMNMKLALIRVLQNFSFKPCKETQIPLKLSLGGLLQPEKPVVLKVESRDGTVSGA
Calcium and integrin-binding protein 1 (Homo sapiens), sequence (Q99828 whole entry, looked up): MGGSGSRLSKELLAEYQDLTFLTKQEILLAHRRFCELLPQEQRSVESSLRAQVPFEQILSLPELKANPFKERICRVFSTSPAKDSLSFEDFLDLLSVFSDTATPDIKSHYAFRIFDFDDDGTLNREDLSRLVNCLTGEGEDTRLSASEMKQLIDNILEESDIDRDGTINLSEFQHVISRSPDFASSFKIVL
Dual specificity protein kinase CLK4 (Homo sapiens), sequence (Q9HAZ1 whole entry, looked up): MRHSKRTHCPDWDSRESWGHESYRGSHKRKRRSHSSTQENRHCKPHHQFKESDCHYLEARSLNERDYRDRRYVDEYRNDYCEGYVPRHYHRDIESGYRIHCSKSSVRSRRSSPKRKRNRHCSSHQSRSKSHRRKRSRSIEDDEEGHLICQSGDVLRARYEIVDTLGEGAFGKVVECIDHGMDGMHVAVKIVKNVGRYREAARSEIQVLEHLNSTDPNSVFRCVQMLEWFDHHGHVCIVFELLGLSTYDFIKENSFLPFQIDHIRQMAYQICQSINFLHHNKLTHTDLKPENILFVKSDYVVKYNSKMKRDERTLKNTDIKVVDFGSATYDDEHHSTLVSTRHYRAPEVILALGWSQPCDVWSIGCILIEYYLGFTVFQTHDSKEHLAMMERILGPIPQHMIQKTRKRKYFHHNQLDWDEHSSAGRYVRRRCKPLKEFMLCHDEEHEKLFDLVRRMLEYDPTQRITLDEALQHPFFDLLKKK
Glucocorticoid receptor (Homo sapiens), sequence (P04150 whole entry, looked up, the tested form may be a part): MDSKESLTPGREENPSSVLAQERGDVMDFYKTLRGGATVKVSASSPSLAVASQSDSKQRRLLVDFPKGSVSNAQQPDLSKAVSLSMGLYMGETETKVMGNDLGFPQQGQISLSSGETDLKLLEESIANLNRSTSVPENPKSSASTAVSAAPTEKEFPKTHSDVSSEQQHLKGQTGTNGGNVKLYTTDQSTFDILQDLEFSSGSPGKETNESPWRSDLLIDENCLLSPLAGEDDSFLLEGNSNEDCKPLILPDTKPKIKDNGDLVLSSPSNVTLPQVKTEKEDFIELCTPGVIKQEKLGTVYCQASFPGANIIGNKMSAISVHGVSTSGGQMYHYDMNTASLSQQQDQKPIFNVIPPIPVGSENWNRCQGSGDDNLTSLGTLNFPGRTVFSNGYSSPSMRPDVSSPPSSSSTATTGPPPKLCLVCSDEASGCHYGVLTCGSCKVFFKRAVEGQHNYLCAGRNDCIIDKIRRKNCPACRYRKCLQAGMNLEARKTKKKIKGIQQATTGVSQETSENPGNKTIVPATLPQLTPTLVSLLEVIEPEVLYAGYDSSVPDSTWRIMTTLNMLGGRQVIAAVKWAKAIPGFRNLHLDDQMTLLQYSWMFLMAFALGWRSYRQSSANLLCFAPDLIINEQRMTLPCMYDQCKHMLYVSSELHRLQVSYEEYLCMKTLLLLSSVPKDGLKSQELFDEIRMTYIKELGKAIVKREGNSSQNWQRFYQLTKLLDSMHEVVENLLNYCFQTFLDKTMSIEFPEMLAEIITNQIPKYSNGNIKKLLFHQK
Cytochrome P450 1A2 (Homo sapiens), sequence (P05177 whole entry, looked up): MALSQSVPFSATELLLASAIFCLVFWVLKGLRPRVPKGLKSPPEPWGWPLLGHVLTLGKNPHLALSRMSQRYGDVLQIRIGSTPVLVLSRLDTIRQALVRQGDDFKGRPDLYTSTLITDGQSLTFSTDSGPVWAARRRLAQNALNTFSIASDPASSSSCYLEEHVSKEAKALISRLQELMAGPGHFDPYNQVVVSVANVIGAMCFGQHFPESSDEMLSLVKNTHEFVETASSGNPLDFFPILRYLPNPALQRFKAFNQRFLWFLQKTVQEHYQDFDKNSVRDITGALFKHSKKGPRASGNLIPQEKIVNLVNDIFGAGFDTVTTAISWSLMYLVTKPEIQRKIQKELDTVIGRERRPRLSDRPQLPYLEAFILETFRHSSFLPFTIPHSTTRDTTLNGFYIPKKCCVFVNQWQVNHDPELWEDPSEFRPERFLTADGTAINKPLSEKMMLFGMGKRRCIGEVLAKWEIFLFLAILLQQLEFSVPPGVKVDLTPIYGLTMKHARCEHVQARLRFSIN
Rap guanine nucleotide exchange factor 3 (Homo sapiens), sequence (O95398 whole entry, looked up): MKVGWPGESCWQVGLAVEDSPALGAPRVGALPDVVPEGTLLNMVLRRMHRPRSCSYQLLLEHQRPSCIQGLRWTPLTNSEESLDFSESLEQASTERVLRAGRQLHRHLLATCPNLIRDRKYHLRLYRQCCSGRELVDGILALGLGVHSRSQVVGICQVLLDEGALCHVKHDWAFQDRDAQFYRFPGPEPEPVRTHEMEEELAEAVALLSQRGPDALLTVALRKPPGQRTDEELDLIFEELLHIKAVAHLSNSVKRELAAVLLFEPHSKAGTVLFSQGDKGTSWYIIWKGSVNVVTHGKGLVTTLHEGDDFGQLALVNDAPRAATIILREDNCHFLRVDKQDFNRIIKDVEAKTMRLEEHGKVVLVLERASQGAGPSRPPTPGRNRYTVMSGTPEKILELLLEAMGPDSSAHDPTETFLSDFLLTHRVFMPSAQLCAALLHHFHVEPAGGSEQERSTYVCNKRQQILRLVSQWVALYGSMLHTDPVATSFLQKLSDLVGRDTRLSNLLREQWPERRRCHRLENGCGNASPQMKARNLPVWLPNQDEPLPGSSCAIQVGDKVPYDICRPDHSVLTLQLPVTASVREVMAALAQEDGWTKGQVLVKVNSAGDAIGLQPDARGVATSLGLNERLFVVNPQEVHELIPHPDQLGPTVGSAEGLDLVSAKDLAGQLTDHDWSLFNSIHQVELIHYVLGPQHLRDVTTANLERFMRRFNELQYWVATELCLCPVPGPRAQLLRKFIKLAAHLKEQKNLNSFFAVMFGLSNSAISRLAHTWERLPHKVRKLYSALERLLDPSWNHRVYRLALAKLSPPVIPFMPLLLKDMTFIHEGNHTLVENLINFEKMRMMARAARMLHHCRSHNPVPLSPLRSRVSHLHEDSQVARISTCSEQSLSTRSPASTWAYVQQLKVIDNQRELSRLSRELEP
Lysosomal acid glucosylceramidase (Homo sapiens), sequence (P04062 whole entry, looked up): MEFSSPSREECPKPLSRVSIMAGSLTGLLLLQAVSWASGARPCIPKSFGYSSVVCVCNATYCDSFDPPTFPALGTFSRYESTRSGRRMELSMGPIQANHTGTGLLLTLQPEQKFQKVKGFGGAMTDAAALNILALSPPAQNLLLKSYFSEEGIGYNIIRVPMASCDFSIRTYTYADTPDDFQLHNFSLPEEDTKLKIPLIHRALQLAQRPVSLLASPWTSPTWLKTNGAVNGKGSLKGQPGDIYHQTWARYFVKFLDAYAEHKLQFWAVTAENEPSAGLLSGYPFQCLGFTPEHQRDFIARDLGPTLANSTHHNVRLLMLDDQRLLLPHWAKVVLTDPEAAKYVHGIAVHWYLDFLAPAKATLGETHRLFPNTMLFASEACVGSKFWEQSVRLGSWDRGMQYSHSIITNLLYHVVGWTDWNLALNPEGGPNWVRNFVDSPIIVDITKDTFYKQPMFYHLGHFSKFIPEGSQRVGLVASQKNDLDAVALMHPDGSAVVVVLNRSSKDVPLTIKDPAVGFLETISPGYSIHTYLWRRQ
Rap guanine nucleotide exchange factor 4 (Homo sapiens), sequence (Q8WZA2 whole entry, looked up): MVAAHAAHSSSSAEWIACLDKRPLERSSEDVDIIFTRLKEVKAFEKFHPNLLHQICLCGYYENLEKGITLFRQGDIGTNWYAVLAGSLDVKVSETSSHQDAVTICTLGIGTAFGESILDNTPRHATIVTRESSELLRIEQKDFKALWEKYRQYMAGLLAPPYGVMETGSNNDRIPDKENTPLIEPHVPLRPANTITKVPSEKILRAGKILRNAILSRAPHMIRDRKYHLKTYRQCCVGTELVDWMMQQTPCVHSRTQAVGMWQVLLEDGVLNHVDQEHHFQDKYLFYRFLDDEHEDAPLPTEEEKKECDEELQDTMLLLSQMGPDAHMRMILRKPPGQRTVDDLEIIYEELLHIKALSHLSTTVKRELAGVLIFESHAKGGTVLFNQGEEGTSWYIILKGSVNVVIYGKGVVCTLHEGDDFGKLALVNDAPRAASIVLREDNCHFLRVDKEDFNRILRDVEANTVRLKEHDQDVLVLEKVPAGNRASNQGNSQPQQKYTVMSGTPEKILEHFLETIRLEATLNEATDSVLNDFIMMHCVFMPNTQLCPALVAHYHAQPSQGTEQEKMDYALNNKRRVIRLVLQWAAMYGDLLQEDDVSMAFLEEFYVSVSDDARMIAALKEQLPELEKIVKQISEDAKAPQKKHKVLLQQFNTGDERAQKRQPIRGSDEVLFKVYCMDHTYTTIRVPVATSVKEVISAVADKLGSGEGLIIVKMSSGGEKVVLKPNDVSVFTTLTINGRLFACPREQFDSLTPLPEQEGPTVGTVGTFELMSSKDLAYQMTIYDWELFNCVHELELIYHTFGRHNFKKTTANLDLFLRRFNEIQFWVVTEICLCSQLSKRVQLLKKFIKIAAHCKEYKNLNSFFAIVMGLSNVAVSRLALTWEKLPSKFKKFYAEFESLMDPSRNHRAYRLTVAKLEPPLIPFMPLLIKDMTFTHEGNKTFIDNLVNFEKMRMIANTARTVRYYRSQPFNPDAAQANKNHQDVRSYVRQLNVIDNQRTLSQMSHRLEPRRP

## Clc1ccccc1-c1ccc2ncnc(NCc3cccnc3)c2c1
[1]
  Potency: > 11.4 µM (inactive)
[2]
  activity change, negative = inhibition: 2.12% (inactive)
[3]
  Potency: 0.158 µM (active)
[4]
  activity change, negative = inhibition: 13.8% (inactive)
[5]
  activity, negative = inhibition: -5.2% (inactive)
[6]
  Potency: > 46 µM (inactive)
[7]
  Potency: > 46 µM (inactive)
[8]
  outcome: inactive
[9]
  Potency: 2 µM (active)
[10]
  Potency: inactive
[11]
  Potency: 10 µM (active)
[12]
  Potency: 11.2 µM (active)
[13]
  Potency: 10 µM (active)
[14]
  Potency: inactive
[15]
  Potency: inactive
[16]
  Potency: inactive

## COc1cc(-c2nc(Nc3ccc(F)c(F)c3)c3ccccc3n2)c(F)cn1
[15]
  Potency: inactive

## Fc1cnc(-c2ccccc2C(F)F)nc1NCc1ccc(-c2cccnc2)cc1
[15]
  Potency: inactive

## COc1cccc(-c2ccc3ncnc(N(C)Cc4ccco4)c3c2)c1
[1]
  Potency: > 11.4 µM (inactive)
[2]
  activity change, negative = inhibition: -18.7% (inactive)
[3]
  Potency: 1.26 µM (active)
[4]
  activity change, negative = inhibition: -8.47% (inactive)
[5]
  activity, negative = inhibition: -14.9% (inactive)
[6]
  Potency: > 46 µM (inactive)
[7]
  Potency: > 46 µM (inactive)
[8]
  outcome: inactive
[17]
  Potency: inactive
[10]
  Potency: inactive
[18]
  Potency: 2 µM (active)
[19]; at 57.5 µM (top of the series)
  activity change, negative = inhibition: 1.9% (inactive)
[19]; measured here: cell count channel max response
  max response: 8.44%
[19]; measured here: lipid channel max response
  max response: 7.63%
[11]
  Potency: 2 µM (active)
[12]
  Potency: 1.78 µM (active)
[14]
  Potency: inactive
[15]
  Potency: inactive
[16]
  Potency: inactive
[20]
  Potency: inactive
[21]
  outcome: inactive
[22]
  activation: 8.39% [at 17.1 µM] (inactive)
[23]
  activity change, negative = inhibition: -12.8% [at 12.7 µM] (inactive)
